PubChem BioAssay AID1259311 (ICCB-Longwood Screening Facility, Harvard Medical School, 2017)
“And” between values parts separate entries of the source, which are not always exact repeats. Identical values can stand only once. Out of some 330,000 compounds screened, about 1,100 (0.33%) were called active. No stated cut-off is given here; in the data, active means inhibition above about 85%; inactive means the rest. Only a selection was taken, and actives are over-represented in it overall.

test: growth inhibition of S. aureus RN4220, primary screen, OD600 (AID 1259311); conditions: OD600, 16 h, active compounds read high;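 further: plate controls were untreated cells for no effect and reference antibiotic for full effect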

Row | SMILES | inhibition
1 | O=C(CN1C(=O)C(=Cc2ccc(C(F)(F)F)cc2)Sc2ccccc21)NCc1ccco1 | 2.46% (inactive)
2 | Cc1cc(=O)[nH]c(NN=Cc2ccccc2Cl)n1 | 2.01% (inactive)
3 | O=C(Nn1cnnc1)c1ccc([N+](=O)[O-])cc1 | 4.07% (inactive)
4 | CC=C(C)C(=O)NCCN1C2=NCC(C(C)C)N2CC1Cc1ccc(O)cc1 (stereo not given) | 5.17% (inactive)
5 | CCCOc1ccc(C=NNC(=O)CSCc2ccc([N+](=O)[O-])cc2)cc1OCC | 3.47% (inactive)
6 | Cc1nnc(SCC(=O)NC2CCCC2)s1 | -0.203% (inactive)
7 | CC(=NNC(=O)CNS(=O)(=O)c1ccc(C)cc1)c1cccc([N+](=O)[O-])c1 | -3.24% (inactive)
8 | COc1ccc(NC(=O)/C(Cl)=C(/Cl)S(=O)Cc2ccc(C)cc2)cn1 (stereo not given) | 93.4% (active)
9 | COc1ccc(C(C)=NNC(=O)C(NC(=O)c2ccccc2)c2n[nH]c(=O)c3ccccc23)c(OC)c1 (stereo not given) | 1.72% (inactive)
10 | Cc1cccc(OCC(=O)NN=Cc2ccc(N(C)C)cc2)c1 | 6.39% (inactive)
11 | O=C(c1cccc([N+](=O)[O-])c1)N1CCN(Cc2ccccc2)CC1 | 2.33% (inactive)
12 | COc1ccc(C(=O)Nc2cccc(/C=C(/CCC(=O)O)c3nc4ccccc4s3)c2)cc1 | 19.7% (inactive)
13 | CC(=NNC(=O)CNc1ccccc1)c1ccccc1 | 0.316% (inactive)
14 | C/[N+]([O-])=C\c1ccc([N+](=O)[O-])o1 | 97.6% (active)
15 | O=C(Nc1nnc(-c2ccccc2)o1)c1cc(-c2cccs2)nc2ccccc12 | 100% (active)
16 | Cc1ccc(C=NNC(=O)CSc2nc3ccccc3n2C)s1 | 0.496% (inactive)
17 | Cc1ccc(C=NNC(=O)Cc2cccn2C)cc1 | 1.44% (inactive)
18 | CCN(CC)c1ccc(C(=O)c2cnc(N=CN(C)C)s2)cc1 | 8.12% (inactive)
19 | C/C(C=Nn1c(-c2cccnc2)n[nH]c1=S)=C\c1ccco1 | 12.6% (inactive)
20 | CN1CCN(CCC(=O)NN=Cc2cc([N+](=O)[O-])ccc2O)CC1 | 88.7% (active)

Row | SMILES | inhibition
21 | Cn1c(NN=Cc2ccccc2)nc2sc3c(c2c1=O)CCC3 | 6.77% (inactive)
22 | Cc1cc(C(=O)CCl)c(C)n1CC1COc2ccccc2O1 (stereo not given) | 93.5% (active)
23 | C[C@]12CCC(O)CC1CCC1C2CC[C@]2(C)C(O)CCC12 (stereo not given in full) | 7.5% (inactive)
24 | COc1ccccc1C=NNC(=O)CO | 5.18% (inactive)
25 | CC1CN(C(C)CO)C(=O)c2cccc(NC(=O)Nc3ccc(C(F)(F)F)cc3)c2OC1CN(C)C (stereo not given) | 0.322% (inactive)
26 | COc1ccc(C(C)=NNC(=O)CSc2nnc(C)s2)cc1 | 6.45% (inactive)
27 | NC1=NCC(Cc2ccc(O)cc2)N1CC1CCCCC1 (stereo not given) | 4.08% (inactive) and -3.38% (inactive)
28 | c1ccc(C(c2ccccc2)N2CCN(Cc3nnnn3C3CCCCC3)CC2)cc1 | -1.54% (inactive)
29 | S=c1[nH]nc(C2CCCCC2)n1N=C/C=C/c1ccccc1 | 3.47% (inactive)
30 | COc1ccc(C2C=CCN(C(=O)Nc3ccccc3-c3ccccc3)CC(=O)N2Cc2ccc(F)cc2)cc1 (stereo not given) | 4.3% (inactive)
31 | O=C(c1ccncc1)c1ccc([N+](=O)[O-])cc1 | 75% (active)
32 | Oc1ccc(Br)cc1C=Nn1c(COc2ccccc2)n[nH]c1=S | 5.82% (inactive)
33 | COc1ccc(C(=O)NN=Cc2ccc(OC)c(CN3CCCc4ccccc43)c2)cc1 | 0.711% (inactive)
34 | CC(C)(C)OC(=O)C1=C(CO)CS[C@@H]2[C@H](NC(=O)Cc3ccccc3)C(=O)N12 | 99.2% (active)
35 | CC1=NOC(=O)C1=Cc1ccc(-c2ccc(Cl)c(C(=O)O)c2)o1 | 3.22% (inactive)
36 | Cc1ccc(S(=O)(=O)N(Cc2cccc([N+](=O)[O-])c2)C(=O)N2CCN(C)CC2)cc1 | 2.8% (inactive)
37 | O=C1C2N=NN(CC(=O)N3N=C(c4cccc5ccccc45)CC3c3ccccc3)C2C(=O)N1c1ccccc1 (stereo not given) | 7.1% (inactive)
38 | COC(=O)Cc1ccc(OCC(=O)NC2CCCC2)cc1 | 2.26% (inactive)
39 | COc1ccc(C(=O)NN=Cc2ccc(OC(=O)c3cccc4ccccc34)c([N+](=O)[O-])c2)cc1 | 95.4% (active)
40 | COc1ccc(/C=C/C(=O)c2cc(Br)ccc(=O)c2O)cc1 | 94.3% (active)

Row | SMILES | inhibition
41 | COc1ccc(CN2CCC(=O)N(C(CO)CC(C)C)CC2)cc1 (stereo not given) | 3.45% (inactive)
42 | Oc1ccccc1C1=NN(c2ccccc2)C(c2ccccc2)C1 (stereo not given) | 94% (active)
43 | NC(=O)C1CCN(C(=O)COc2cccc3cccnc23)CC1 | -6.77% (inactive)
44 | Nc1nonc1C(=O)NN=Cc1ccc([N+](=O)[O-])o1 | 21.6% (inactive)
45 | COC(=O)C1=C(c2cccc(OC)c2OC)CC2CCC1N2C(=O)NCCNC(C)=O (stereo not given) | 2.83% (inactive)
46 | NC(=NOC(=O)C(c1ccccc1)c1ccccc1)c1ccccn1 | 1.37% (inactive)
47 | CCC1=C2CCC3C(=O)N(CC)C(=O)C3C2[C@@]2(Cc3ccccc3)C(=NCCOC)OC(=O)N2C1=O (stereo not given in full) | 4.23% (inactive)
48 | Cc1ccc(O)c(C(=O)C=Cc2ccc3c(c2)OCCO3)c1 | -1.13% (inactive)
49 | N=C1C(c2nc3ccccc3s2)=C(O)CN1NC(=O)c1ccc([N+](=O)[O-])cc1 | 31.5% (inactive)
50 | O=C(NC(Nc1nc2ccc([N+](=O)[O-])cc2s1)(C(F)(F)F)C(F)(F)F)c1ccccc1 | 100% (active)
51 | O=C(CC(=O)NN=Cc1ccc(Cl)cc1Cl)NCc1ccccc1 | 3.6% (inactive)
52 | COC(=O)[C@@]12CCCCN1C(c1ccc(-c3ccc4c(c3)OCO4)cc1)C1C(=O)N(C)C(=O)C12 (stereo not given in full) | -2.68% (inactive)
53 | O=C(O)CC1(CC(=O)Nc2cccc(C(F)(F)F)c2)CCCC1 | 3.93% (inactive)
54 | O=C(Nc1ccccc1C(=O)Nc1ccncc1)c1ccc([N+](=O)[O-])cc1 | 3.63% (inactive)
55 | COc1ccc(CNC(=O)CCN2C(=O)c3ccccc3C2=O)cc1 | 0.137% (inactive)
56 | O=c1c2ccccc2nc(/C=C/c2ccco2)n1-c1ccccc1O | 95.7% (active)
57 | COc1ccc(C=NNC(=O)c2ccccc2OC)cc1COc1ccccc1[N+](=O)[O-] | 4.25% (inactive)
58 | CCC(C)N1CCC2(CC1)N=c1c(c3c4c5c(C)c(O)c3c(O)c1=NC(=O)C(C)=CC=CC(C)C(O)C(C)C(O)C(C)C(OC(C)=O)C(C)C(OC)C=CO[C@@](C)(O5)C4=O)N2 (stereo not given in full) | 99.7% (active)
59 | O=C(NN=Cc1ccc(OC(F)F)cc1OC(F)F)c1ccc(Br)cc1 | 3.44% (inactive)
60 | COc1c(O)ccc(C=NNC(=O)c2ccc3c(c2)OCCO3)c1[N+](=O)[O-] | 0.97% (inactive)
